# PubChem BioAssay AID504332 (National Center for Advancing Translational Sciences (NCATS), 2011)
# Out of some 350,000 compounds screened, about 31,000 (8.9%) were called active. About 15% were inconclusive and are not listed. The entries come from a sample that favours actives as a whole. A call without a number means that no potency is given here. Unmarked numbers belong to inactive results. Calls follow the shape of the dose curve; as a rule, active = well fitted inhibition curve with a large enough effect; inconclusive = small, poorly fitted or top-dose-only effect; inactive = no such curve, though single readings can be large or run the other way.
# Biological target: Histone-lysine N-methyltransferase EHMT2 (Homo sapiens) (UniProt Q96KQ7)
# Experiment: qHTS Assay for Inhibitors of Histone Lysine Methyltransferase G9a; also: nearly all actives have a fitted effect of over 75% in size
# Conditions: G9a H3K9 monomethylation, AlphaScreen, 2 h; series mostly up to 59 µM
# Method in brief: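 AlphaScreen detection with an anti-monomethyl H3K9 antibody quantified product after a 2 h room-temperature reaction containing 500 nM biotinylated H3K9 peptide, 20 µM SAM and 20 nM enzyme, which had been preincubated 15 min with compound.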
# Potency is read from the fitted curve at half-maximal effect.
# Sequence of Histone-lysine N-methyltransferase EHMT2 (Homo sapiens) (Q96KQ7 913-1193 limits assumed): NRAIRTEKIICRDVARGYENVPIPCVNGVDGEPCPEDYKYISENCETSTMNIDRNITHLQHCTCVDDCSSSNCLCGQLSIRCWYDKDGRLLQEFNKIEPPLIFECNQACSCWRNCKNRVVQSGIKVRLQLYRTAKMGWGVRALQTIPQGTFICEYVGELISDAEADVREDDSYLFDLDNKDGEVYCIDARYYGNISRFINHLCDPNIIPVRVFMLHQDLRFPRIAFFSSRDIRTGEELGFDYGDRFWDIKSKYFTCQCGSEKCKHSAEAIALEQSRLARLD
Compound,"activity, negative = inhibition",Potency
COc1cc2nc(NCC(C)c3ccccc3)n3nc(-c4ccccc4)nc3c2cc1OC (stereo not given),,inactive
c1ccc(CN2CCC(N=C3NN=C(c4ccc5c(c4)OCCO5)CS3)CC2)cc1,-3.44% [at 12.7 µM],
O=C(C1=C(O)C(=O)N(c2ncccn2)C1c1cccs1)c1ccco1 (stereo not given),,10 µM (active)
c1csc(-c2cn3c(n2)SCC3)c1,,17.8 µM (active)
CC1CCCCC12NC(=O)N(CC(=O)OCC(=O)NCc1ccc(F)cc1)C2=O (stereo not given),,inactive
CCOC(=O)CNc1nc(Cl)nc(Nc2ccccc2)n1,,inactive
Cc1nn(C)c(Oc2ccccc2)c1[N+](=O)[O-],,inactive
CCOc1ccc(CCNC(=O)COC(=O)C2CCN(c3ccc(C(F)(F)F)cn3)CC2)cc1OCC,,inactive
Cc1cccc(-c2nc(SCC(=O)Nc3cc(C)on3)c3c(=O)n(C)c(=O)n(C)c3n2)c1,,inactive
Nc1ccc(N=Nc2ccccc2Cl)c(N)n1,,28.2 µM (active)
Cc1ccc(F)cc1S(=O)(=O)Nc1cccc(C(=O)N2CCCC(C(N)=O)C2)c1 (stereo not given),,inactive
O=C(Nc1nc(-c2ccncc2)cs1)C1COc2ccccc2O1 (stereo not given),,2.24 µM (active)
CN1CCN(c2ccc(NC(=O)c3ccccc3)cc2)CC1,,inactive
CC(C)(C)c1cc(P(=O)(c2ccccc2)c2ccccc2)ccc1O,3.56% [at 102 µM],
COc1ccc(CC(=O)Nc2sc(Cc3ccccc3)c(C)c2C(N)=O)cc1,-34.6% [at 102 µM],
CCOc1ccc(C(O)Cc2nc3ccccc3n2C)cc1 (stereo not given),,inactive
O=C(N/N=C/c1cccc([N+](=O)[O-])c1)c1ccncc1,,inactive
COc1ccc(Cc2nnc(SCC(=O)Nc3ccc(C)c(C)c3)o2)cc1OC,,inactive
CCc1ccc(NC(=O)CN2CCSc3ccc(S(=O)(=O)N4CCCC4)cc32)cc1,,inactive
CC(NC(=O)c1ccccc1F)c1cccc2ccccc12 (stereo not given),0% [at 2.33 µM],

Compound,"activity, negative = inhibition",Potency
O=C1NC(=O)C2C1C(c1ccc([N+](=O)[O-])cc1)=NN2Cc1ccccc1 (stereo not given),,50.1 µM (active)
CCCn1c(=O)c2[nH]c(C3CCCC3)nc2n(CCC)c1=O,,inactive
CC(=O)c1cccc(NC(=O)c2nc(-c3ccccc3)n(-c3cccc(C)c3)n2)c1,,inactive
COc1ccc2c(C)c(CCC(=O)NCc3ccc(OC)c(OC)c3)c(=O)oc2c1,,inactive
CCn1cc(CCC(=O)NCc2ccc(F)cc2)c2ccccc21,,inactive
COc1ccc(C=C(C#N)C#N)c(CSc2ccccn2)c1,1.76% [at 102 µM],
CCCN(CCC)CCCNC(=O)Cn1ncc2c3ccccc3n(Cc3ccccc3)c2c1=O,,inactive
Cc1ccc(-c2nnc(CN3CCN(C)CC3)o2)cc1,,inactive
O=C(CSc1n[nH]c(-c2cccnc2)n1)Nc1ccc(Cl)cc1,,inactive
CCCCn1c(N)c(N(CCC(C)C)C(=O)COC(=O)c2cccnc2OCC)c(=O)[nH]c1=O,,inactive
Cc1n[nH]c(=O)n1-c1ccc(C(C)C)cc1,,inactive
O=C(Nc1cccnc1)c1cc(Cl)ccc1Cl,,inactive
COc1cc(C2/C(=C(\O)c3ccc4c(c3)CC(C)O4)C(=O)C(=O)N2c2nnc(C)s2)cc(OC)c1OC (stereo not given),,44.7 µM (active)
COC(=O)C1CCN(C(=O)c2ccc3oc(Cc4ccc(Cl)cc4)nc3c2)CC1,,inactive
CCC(CC)c1nnc(NC(=O)/C=C/c2ccco2)s1,,inactive
COc1cc(C(=O)NCCc2csc3nc(-c4ccccc4C)nn23)cc(OC)c1OC,,inactive
CCOc1ccccc1NC(=S)NC(=O)CCc1ccccc1,,inactive
COc1cc2c(cc1OC)C(c1ccncc1)CC(=O)N2 (stereo not given),-34% [at 2.33 µM],
NC(=O)NCCCC(=O)O,-0.244% [at 12.7 µM],
COc1cc2ccccc2cc1C(=O)Nc1cccc(-c2nc3ccccc3o2)c1,,inactive

Compound,"activity, negative = inhibition",Potency
CN1CN(C)c2ccc([N+](=O)[O-])c3cccc1c23,,50.1 µM (active)
COc1ccc(C(=O)Nc2nncs2)c(OC)c1,,39.8 µM (active)
Cc1ccc2sc(NNC(=O)c3ccc4c(c3)OCCO4)nc2c1C,,10 µM (active)
Cc1ccc(NC(=O)c2cccc(S(=O)(=O)N3CCCc4ccccc43)c2)nc1,,inactive
O=C(c1ccc(Cl)c([N+](=O)[O-])c1)N1CCN(c2ccccc2)CC1,,inactive
Cc1ccc(OCCSc2nc(-c3cccs3)nc3cc(=O)[nH]n23)cc1Cl,,inactive
CCN(CC)S(=O)(=O)c1ccc(Cl)c(C(=O)NC(C)C(c2cccs2)N2CCCC2)c1 (stereo not given),,inactive
CC1CCN(S(=O)(=O)c2ccc3c(ccn3CCC(=O)NCc3ccc(N(C)C)cc3)c2)CC1,,10 µM (active)
Cc1ccc(OCC(=O)Nc2ccccc2C(=O)NC2CC2)cc1C,35% [at 102 µM],
O=C1C=C(c2ccc(Cl)cc2)C(=O)N1Nc1ccccc1,,7.94 µM (active)
O=C(c1cccs1)N1CCN(C(=O)N2CCOCC2)CC1,,inactive
CCOc1ccccc1C(=O)NCC(c1ccc(N(C)C)cc1)N1CCCC1 (stereo not given),2.29% [at 12.7 µM],
CN(CCNC(=O)c1cc2c(-c3ccccc3F)nn(C)c2s1)C1CCCCC1,,inactive
CCC(=O)N1CCc2cc(S(=O)(=O)NC(Cc3ccccc3)C(=O)NCc3ccc(C)cc3)ccc21 (stereo not given),,inactive
Cc1cc(C)cc(C(=O)NCC(=O)OCC(=O)N2CCCCC2)c1,14.1% [at 102 µM],
Cc1cccc(N2CCN(C(=O)c3cc4c(=O)oc5ccccc5c4s3)CC2C)c1 (stereo not given),,inactive
O=C1CCCC2=C1C(c1cccs1)CC(=O)N2c1ccc(F)cc1 (stereo not given),,inactive
O=C(N/N=C/c1ccccc1O)C1CCCC1,,inactive
COC(=O)c1ccc(-c2c(-c3ccccc3)ncc3cc(OC)c(OC)cc23)cc1,-32.8% [at 0.501 µM],
CC1CCN(C(=S)c2cccc(O)c2)CC1,,14.1 µM (active)
